S2 tox: viability counter-screen for ATXN expression inhibitors; S2 cells (HEK-293 line with an ATXN2-luciferase reporter) viability, CellTiter-Fluor protease fluorescence, 24 h; Potency, µM (top dose mostly 56.7 µM), hits mostly cytotoxic; hit rate 0.49% among 400,000; note: nearly all actives have a fitted effect of over 40% in size
HepG2 tox: HepG2 cytotoxicity, counter-screen for TGF-b inhibitors | HepG2 CAGA-GFP viability, ATP luminescence, 18 h | Potency, µM (top dose mostly 46.1 µM), actives largely listed as cytotoxic | hit rate 0.76% among 410,000
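HepG2 CAGA-GFP cells (1000/well, DMEM with 1% FBS) received compound, then TGF-beta at 500 pg/mL final, and were incubated 18 hours at 37 degrees C. Viability was read by CellTiter-Glo luminescence. Media-only wells were set as complete cell-killing and DMSO as no toxicity.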
A549 tox-1: counter-screen for Nrf2 inhibitors: cytotoxicity in A549 cells. Potency, µM (series often up to 46 µM), actives largely listed as inhibitors. AID 504648. hit rate 0.16% among 390,000. A549 ARE-Fluc cells, CellTiter-Fluor viability, 18-24 h
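Cytotoxicity counterscreen: CellTiter-Fluor fluorescence was measured in A549 ARE_Fluc cells after 18-24 h of compound exposure in a concentration series. The subsequent BugLite luminescent read reports ARE-luciferase activity.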
Nrf2 inh: inhibitors of Nrf2 signaling. A549 ARE-Fluc reporter, luciferase luminescence, 18-24 h. AID 504444. hit rate 2.1% among 360,000. Potency, µM (highest dose often 46 µM), hits mostly inhibitors; note: nearly all actives have a fitted effect of over 60% in size
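In this cell-based qHTS, ARE-driven firefly luciferase in A549 cells reports Nrf2 activity; the luminescent signal after BugLite lysis is the measured value, with a prior CellTiter-Fluor read for cell health.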
ATXN2 expr inh: ATXN2 expression inhibition. HEK-293 ATXN2-luciferase reporter, luminescence, 24 h. Potency, µM (series often up to 57 µM), most hits filed as inhibitors. hit rate 0.72% among 360,000. AID 1745845; note: nearly all actives have a fitted effect of over 55% in size
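ATXN2-luciferase reporter cells (luciferase flanked by upstream and downstream ATXN2 gene portions) were treated 24 h at 37 °C with compounds at up to 57 uM. SteadyGlo luminescence gave expression; GF-AFC fluorescence gave viability.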
TGFb inhibitor: blocks TGF-b signaling | Potency, µM (highest dose often 46.1 µM), most hits filed as inhibitors | hit rate 1.2% among 410,000 | HepG2 CAGA-GFP TGF-b/SMAD3 reporter, GFP fluorescence, 18 h; TGF-beta stimulated, 500 pg/mL final; note: nearly all actives have a fitted effect of over 65% in size
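HEPG2 CAGA-GFP cells (1000/well, DMEM with 1% FBS) were pre-incubated 2 h at 37 degrees C, given compound by pin tool, then stimulated with TGF-beta at 500 pg/mL final for 18 h before per-cell GFP fluorescence imaging.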
FLuc enzyme inh: firefly luciferase inhibition, Nrf2 hit validation | AID 720522 | purified firefly luciferase, luminescence inhibition | shares compounds with Nrf2 inh | Potency, µM (doses to about 57.5 µM), most hits filed as inhibitors | hit rate 4% among 1,400; note: nearly all actives have a fitted effect of over 65% in size
Target sequence (P08659 whole entry, looked up): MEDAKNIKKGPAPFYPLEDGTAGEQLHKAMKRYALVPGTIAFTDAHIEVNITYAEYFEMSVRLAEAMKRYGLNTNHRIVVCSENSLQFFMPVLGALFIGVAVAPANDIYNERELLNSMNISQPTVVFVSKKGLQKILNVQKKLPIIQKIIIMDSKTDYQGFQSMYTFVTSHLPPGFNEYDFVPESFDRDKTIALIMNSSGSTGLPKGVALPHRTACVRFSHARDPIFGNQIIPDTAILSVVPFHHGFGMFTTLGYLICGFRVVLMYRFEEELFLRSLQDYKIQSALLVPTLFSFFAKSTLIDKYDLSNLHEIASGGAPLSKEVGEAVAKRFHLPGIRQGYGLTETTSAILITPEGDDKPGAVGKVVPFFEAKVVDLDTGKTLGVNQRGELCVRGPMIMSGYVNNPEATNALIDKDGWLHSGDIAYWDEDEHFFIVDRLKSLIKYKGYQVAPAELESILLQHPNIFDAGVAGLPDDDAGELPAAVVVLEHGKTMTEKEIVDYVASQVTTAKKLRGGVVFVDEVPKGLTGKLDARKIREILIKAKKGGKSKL
A549 tox-2: toxic to A549 ARE-Fluc cells in Nrf2 counterscreen; shares compounds with Nrf2 inh; A549 ARE-Fluc cells, cytotoxicity counterscreen; Potency, µM (doses to about 46.1 µM), actives largely listed as inhibitors; hit rate 2% among 1,400; AID 720523;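 note: cells exposed to compounds for 18 to 24 hours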
Nrf2 ARE inh: Nrf2 inhibition confirmed, A549 ARE-luciferase; hit rate 74% among 1,400; Potency, µM (series often up to 46.1 µM), usual class: inhibitors; shares compounds with Nrf2 inh; A549 ARE-firefly luciferase reporter, luminescence; note: nearly all actives have a fitted effect of over 65% in size
Large screens that a line does not name were inactive (follow-up assays come after a bar, where shown); ! = not confirmed by another sample. This is a sample that favours compounds with a hit; in the whole collection about 3.8% have one here. Calls come from the whole dose curve; as a rule, active = well fitted curve in the direction sought with a large enough effect; inconclusive = small, poorly fitted or top-dose-only effect, or another doubt; inactive = no such curve, though single readings can be large; an effect the other way counts as inactive or inconclusive.

CC(C)Cn1c(C(C)C)nc([N+](=O)[O-])c1S(=O)(=O)c1ccc(F)cc1	S2 tox inconclusive, A549 tox-1 inconclusive, Nrf2 inh 9.2µM, TGFb inhibitor inconclusive | FLuc enzyme inh inactive | A549 tox-2 inactive | Nrf2 ARE inh inactive
O=C(CN1C(=O)NC2(CCOc3ccccc32)C1=O)NCCc1ccc(F)cc1 (centres undefined)	none
O=C(Nc1ccncc1)C1C(=O)c2ccccc2N(Cc2ccccc2)C1=O (centres undefined)	Nrf2 inh inconclusive (no result: S2 tox, ATXN2 expr inh)
C[C@@H](C(=O)NCCc1ccccc1F)N1C(=O)N2CCc3c([nH]c4ccccc34)[C@@]2(C)C1=O	S2 tox inconclusive, Nrf2 inh inconclusive, TGFb inhibitor inconclusive
COC(=O)CC1Oc2ccc(C)cc2-n2cc(-c3ccc(C)cc3)nc21 (centres undefined)	TGFb inhibitor inconclusive
COc1ccc(/C=N/NS(=O)(=O)c2ccc(C)cc2)cc1OC(=O)c1ccc(C)cc1	Nrf2 inh 5.2µM | FLuc enzyme inh inactive | A549 tox-2 inactive
CCOC(=O)C1=CCN(S(=O)(=O)c2ccc(F)cc2)C1c1cccc(F)c1 (centres undefined)	none (no result: A549 tox-1, Nrf2 inh)
CN(C)c1ccc(/C=C/C(=O)c2ccc(O)cc2)cc1	Nrf2 inh 5.2µM | FLuc enzyme inh 0.21µM | A549 tox-2 inactive | Nrf2 ARE inh 2.3µM
CCCCNC(=O)CSc1nc2n[nH]c(C)c2c(=N)n1-c1cccc(C)c1	TGFb inhibitor inconclusive (no result: S2 tox, Nrf2 inh, ATXN2 expr inh)
COc1ccc(C(=O)Nc2ccccc2C(=O)NCc2ccco2)cc1OC	none
CO[C@H]1/C=C/O[C@@]2(C)Oc3c(C)c(O)c4c(O)c(c(C=NN5CCN(C)CC5)c(O)c4c3C2=O)NC(=O)/C(C)=C\C=C\[C@H](C)[C@H](O)[C@@H](C)[C@@H](O)[C@@H](C)[C@H](OC(C)=O)[C@@H]1C	A549 tox-1 inconclusive, Nrf2 inh 4.1µM | FLuc enzyme inh inactive | A549 tox-2 inconclusive | Nrf2 ARE inh 4.6µM
COCCn1c(=O)[nH]c2cc(C(=O)N3CCN(c4ccc(Cl)cc4)CC3)ccc2c1=O	S2 tox inconclusive, Nrf2 inh 5.8µM! | FLuc enzyme inh inactive | A549 tox-2 inactive | Nrf2 ARE inh inconclusive
COc1ccc2nc(C)cc(Nc3ccccc3O)c2c1	S2 tox inconclusive, TGFb inhibitor inconclusive (no result: ATXN2 expr inh)
Cc1cc(C)c(S(=O)(=O)Nc2cccc3cccnc23)c(C)c1	Nrf2 inh 2.9µM, TGFb inhibitor inconclusive (no result: S2 tox, ATXN2 expr inh) | FLuc enzyme inh inactive | A549 tox-2 inactive | Nrf2 ARE inh 16µM
CCOC(=O)N1CCC(Nc2cc(C)nc3c(-c4ccccc4OC)c(C)nn23)CC1	Nrf2 inh 9.2µM, ATXN2 expr inh inconclusive | FLuc enzyme inh inactive | A549 tox-2 inactive | Nrf2 ARE inh 12µM
C/C(=N\OC(=O)Nc1ccc(Cl)cc1)c1ccc(F)c(F)c1	none
Cc1cn(CC(=O)NCCc2c[nH]c3ccccc23)c(=O)[nH]c1=O	S2 tox inconclusive
COc1ccc(Nc2nnc(SC(C(=O)Nc3cc(C)ccc3C)c3ccccc3)s2)cc1 (centres undefined)	Nrf2 inh 8.2µM, ATXN2 expr inh inconclusive | FLuc enzyme inh inactive | A549 tox-2 inactive | Nrf2 ARE inh inactive
Cc1cccc(CS(=O)(=O)c2ncc(Cl)c(C(=O)Nc3nc4ccc(F)cc4s3)n2)c1	A549 tox-1 inconclusive, TGFb inhibitor inconclusive
COc1ccc(-c2c(C#N)c(SCC(=O)c3cc4ccccc4oc3=O)nc(C)c2C(=O)Nc2ccccc2)cc1	S2 tox inconclusive, Nrf2 inh 6.5µM, TGFb inhibitor inconclusive | FLuc enzyme inh inactive | A549 tox-2 inactive | Nrf2 ARE inh 15µM
